High-throughput results (PubChem BioAssay)
PfHsp90 yeast 2 = reduces growth (ATP signal) of yeast expressing P. falciparum Hsp90; S. cerevisiae expressing PfHsp90, BacTiter-Glo ATP, 48 h; yeast lacking PDR1 and PDR3 efflux regulators; 310,000 compounds, 0.32% hits; inhibition, % at 9.4 µM; AID 504621;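 active means every replicate shows inhibition above about 80%, whatever the replicate mean, limit read from the data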;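 further: 0% = DMSO neutral controls and 100% = 20 µM radicicol positive controls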
tim10-1 inh = growth inhibitors of tim10-1 mutant yeast | S. cerevisiae tim10-1 ts strain growth, BacTiter-Glo, 24 h | inhibition, % at 20 µM | 330,000 compounds, 2.2% hits | AID 463190;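 active means inhibition of at least 40%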;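 further: mutant grown at 25 °C; 0% = DMSO wells with yeast and 100% = wells holding no yeast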
Rce1 inh = blocks yeast Ras-converting enzyme; yeast membranes, quenched prenylated peptide cleavage fluorescence; calls only; 290,000 compounds, 0.27% hits; AID 2563;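 active means fall in fluorescence gain of 50% or more versus controls, with final raw signal at or below 3038400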;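 further: plate controls were neutral control wells for no effect and wells lacking membranes for full effect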
Target sequence (Q03530 whole entry, looked up): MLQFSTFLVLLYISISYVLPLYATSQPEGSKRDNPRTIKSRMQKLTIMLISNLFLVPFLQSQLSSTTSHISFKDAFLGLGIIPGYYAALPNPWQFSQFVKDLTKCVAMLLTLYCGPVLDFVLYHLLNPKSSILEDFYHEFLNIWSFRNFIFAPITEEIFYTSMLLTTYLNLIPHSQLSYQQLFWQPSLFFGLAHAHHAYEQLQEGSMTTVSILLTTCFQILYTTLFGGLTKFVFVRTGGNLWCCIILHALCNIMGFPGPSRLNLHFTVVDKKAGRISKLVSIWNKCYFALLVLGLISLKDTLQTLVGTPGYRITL
tim23-1 inh = growth inhibitors of tim23-1 mutant yeast. S. cerevisiae tim23-1 growth, BacTiter-Glo luminescence, 24 h. inhibition, % at 20 µM. 330,000 compounds, 1.3% hits;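 active means growth inhibition of the mutant yeast at or above 50%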;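 further: temperature-sensitive mutant grown at 25 °C; plate controls were DMSO-treated mutant yeast for no effect and medium wells lacking yeast for full effect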
TIM10 inh = inhibits growth of TIM10 yeast strain; S. cerevisiae TIM10 strain growth, BacTiter-Glo luminescence, 24 h; 330,000 compounds, 1.4% hits; inhibition, % at 10 µM;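 active means inhibition of 40% or more at the single tested concentration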;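 further: wild-type TIM10 isogenic control strain grown at permissive 25 °C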
tim10-1 conf = confirmation of tim10-1 mutant yeast growth inhibitors. S. cerevisiae tim10-1 ts strain growth, BacTiter-Glo, 24 h. AID 463213. inhibition, % at 20 µM. shares compounds with tim10-1 inh. 7,400 compounds, 56% hits;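 active means inhibition of yeast growth at or above a set limit in either of two repeat tests at 20 µM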;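 further: tim10-1 mutant grown at permissive 25 °C to find synthetic lethal compounds; 0% = DMSO yeast wells and 100% = medium wells without yeast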
* marks the source's active call; other numbers are inactive results; i = inactive; · = no result shown. Compounds with a hit are over-represented: about 3.7% of the library has one in this group of screens.

SMILES	PfHsp90 yeast 2	tim10-1 inh	Rce1 inh	tim23-1 inh	TIM10 inh	tim10-1 conf
CS(=O)(=O)c1ccc(Cl)c(NC(=O)COC(=O)CNC(=O)c2ccc3ccccc3c2)c1	-2.6	1.9	i	10.8	-2.4	·
O=C(CCN1CCCCC1=O)NC1CCCN(Cc2ccc(Cl)cc2)C1 (configuration not stated)	-13.6	-9.9	i	-2.4	6.7	·
c1ccc(-c2cc(-c3nc4ccccc4[nH]3)c3ccccc3n2)cc1	-1.8	50.6*	i	40.4	21.9	38.4*
Cc1cccc(NC(=S)NCCSc2ccc(Cl)cc2)c1	22.3	45.4*	i	27.9	35.0	25.6
CN(CC(=O)Nc1cccc(F)c1)C(=O)c1cc(S(=O)(=O)N2CCCCC2)ccc1N1CCOCC1	2.6	1.5	i	-1.4	8.8	·
CCS(=O)(=O)c1ncc(Cl)c(C(=O)Nc2ccc(S(=O)(=O)N3CCCC(C)C3)cc2)n1 (configuration not stated)	-40.0	42.7*	i	38.8	-3.3	-2.8
O=C(NNC(=S)Nc1cccc(C(F)(F)F)c1)c1ccc(Cl)cc1Cl	-31.6	51.6*	i	39.9	17.2	46.4*
CN(C)S(=O)(=O)c1cccc(COC(=O)CCNC(=O)c2ccc([N+](=O)[O-])cc2)c1	-19.3	-5.9	·	-13.4	10.2	·
O=C(O)c1ccccc1N=Cc1c(O)n(-c2nccs2)c(=O)c2ccccc12	-6.0	-8.4	i	12.8	-5.7	·
CC(=O)C1=C(C)N(Cc2ccccc2)C(=O)N[C@@H]1c1cccc(C(F)(F)F)c1	-14.7	41.5*	i	37.6	23.6	25.9
Cc1c(C)c2ccc(OC(C)C(=O)NC3CC(C)(C)NC(C)(C)C3)cc2oc1=O (configuration not stated)	-20.0	1.8	i	-1.0	3.9	·
CCOC(=O)c1ccc(NC(=O)CCc2nc(-c3ccccc3Cl)no2)cc1	-16.2	40.7*	i	30.4	33.6	29.3*
CCCCNC(=S)Nc1ccccc1Cc1ccccc1	·	40.7*	i	7.9	23.2	23.7
C/C(=N\Nc1nc2ccccc2s1)c1ccc2c(c1)OCO2	-20.6	42.1*	i	23.1	30.8	5.5
Cc1ccc2c(N)c(C(=O)N(c3ccccc3)c3ccccc3)sc2n1	9.7	43.6*	i	13.3	26.3	23.6
Cc1c(NC(=O)/C(C#N)=C/c2ccc(-c3ccc(Cl)c(Cl)c3)o2)c(=O)n(-c2ccccc2)n1C	-3.4	42.5*	i	29.5	33.5	28.4*
O=C(CN1C(=O)/C(=C/c2ccccc2)SC1=S)N1CCN(CCc2ccccn2)CC1	-1.7	41.9*	i	39.7	18.0	30.1
Cc1ccc(SCCC(=O)Nc2ccc(OCc3ccccc3)cc2)cc1	-4.6	13.4	i	-13.4	-21.4	·
CCOC(=O)c1ccc(CNC(=O)C2CCC(=O)N(CCc3ccccc3)C2)o1 (configuration not stated)	-9.4	-12.2	i	3.2	-2.5	·
Cc1ccccc1NC(=O)CSc1nc(N)c2c3c(sc2n1)CSC(C)(C)C3	-6.0	43.3*	i	38.8	9.4	33.4*
Cc1ccc(OCCOc2cccc(Br)c2)c([N+](=O)[O-])n1	-3.9	54.0*	i	38.9	-2.0	39.7*
COc1ccccc1OCCNC(=O)c1ccc(Br)cc1	97.4*	-29.8	i	-27.1	-58.2	·
Fc1cccc(-c2cc3nc4c(c(NCc5ccco5)n3n2)CCCC4)c1	-2.4	49.6*	i	49.8	26.9	35.5*
Cc1cc2c(cc1C)NC(=O)CC(c1ccccc1)=N2	-10.3	·	·	·	·	·
COc1ccc(CCn2c(-c3ccco3)nc3nc4ccccc4nc32)cc1	-40.3	41.2*	i	18.3	28.4	11.8
SMILES	PfHsp90 yeast 2	tim10-1 inh	Rce1 inh	tim23-1 inh	TIM10 inh	tim10-1 conf
CCn1c(SCc2cccc(F)c2)nc2c(c1=O)SCC2	-4.6	15.2	i	4.3	-9.6	·
COc1ccccc1NC(=O)c1ccccc1C(=O)Nc1ccccc1OC	-7.2	22.4	i	30.9	12.4	·
S=C1c2ccccc2CN1c1ccccc1	-54.6	23.7	i	18.5	7.0	·
Cn1nnc(NC(=S)NC(=O)c2cc(Cl)ccc2Cl)n1	6.9	40.7*	i	40.7	10.8	0.3
CCCc1cc(=O)[nH]c(SCC(=O)NCc2ccc3c(c2)OCO3)n1	11.5	1.6	i	-1.8	10.1	·
Cc1ccc(C(=O)Nc2ccc(S(=O)(=O)N3CCOCC3)cc2)cc1C	2.1	40.6*	i	34.7	29.5	14.7
COc1cccc(/C=N/n2c(C3CCCCC3)n[nH]c2=S)c1O	15.7	48.4*	i	47.0	36.2	32.9*
Cc1cccc(OCCN2C(=O)c3ccccc3C2=O)c1	7.0	8.2	i	16.3	17.6	·
Cc1ccc(/C=C/C(=O)O)cc1S(=O)(=O)NCc1ccco1	22.0	-2.6	i	1.1	1.7	·
Cc1ccn2c(=O)c(NC(=O)COc3ccccc3)c(C)nc2c1	·	-23.0	i	-14.0	-11.0	·
Cc1ccccc1NC(=S)NCCSc1ccc(Cl)cc1	-5.6	46.6*	i	29.5	24.5	26.2
CCOC(=O)c1cnc2ccc(OCC)cc2c1NCc1ccccc1OC	9.2	42.8*	i	26.3	16.1	34.3*
Cc1ccc(SC(CC(=O)c2ccc(F)cc2)C(=O)O)cc1 (configuration not stated)	25.5	12.7	i	19.6	8.2	·
C=CCN(C(=O)CNC(=O)c1ccco1)C(C(=O)NC1CCCCC1)c1cccnc1 (configuration not stated)	-1.9	-24.7	i	5.9	5.7	·
CC1=NN(c2ccccc2)C(=O)/C1=C\C=C1/N(C)c2ccccc2C1(C)C	48.4	42.1*	·	-22.1	12.9	18.6
CC(C)COc1cccc(-c2cc(C(=O)Nc3ccon3)c3ccccc3n2)c1	-21.0	7.0	i	5.7	33.3	·
Cc1cc(=O)[nH]c(N=N/C(=N/Nc2ccc(O)cc2)c2ccccc2)n1	12.7	49.7*	i	42.3	13.1	38.1*
Cc1ccc(C)c(NC(=S)NCCSc2ccc(Cl)cc2)c1	-35.5	25.7	i	17.4	18.7	·
CC(C)(C)[C@H]1COC(=O)[C@H](Cc2ccc(F)cc2)CC/C=C/C[C@@H](CC(=O)N[C@H](CO)Cc2ccccc2)C(=O)N1	-18.8	-0.4	·	9.6	7.6	·
COc1ccccc1Nc1nc(-c2cccc([N+](=O)[O-])c2)cs1	-4.9	27.4	i	23.1	22.3	·
CC(C)c1ccc(NC(=O)c2cc(S(=O)(=O)NCC3COc4ccccc4O3)ccc2F)cc1 (configuration not stated)	-16.8	42.5*	i	33.6	37.6	43.0*
O=C(/C=C/c1ccc(-c2ccccc2[N+](=O)[O-])o1)c1ccccc1	1.9	·	i	·	·	·
CC1CCN(c2c([N+](=O)[O-])nn(-c3ccc4c(c3)OCCO4)[n+]2[O-])CC1	·	44.4*	i	37.7	22.2	29.1
O=C(O)CSCC(=O)N1CCN(Cc2ccc3c(c2)OCO3)CC1	-19.0	3.4	i	10.6	7.3	·
